# High-throughput results as filed in PubChem BioAssay.
# Sampled rows, rich in hits. Any-hit rate of the full collection: about 4.1%.
# Sm TGR block – blocks Schistosoma mansoni thioredoxin glutathione reductase. AID 485364. 3% of 360,000 active. purified TGR, DTNB reduction, TNB absorbance 405 nm. Potency, µM (top dose mostly 114 µM), usual class: inhibitors. Q962Y6; further: nearly all actives have a fitted effect of over 60% in size
#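 Kinetic colorimetric format: TGR-catalysed, NADPH-driven DTNB reduction monitored via TNB absorbance. Enzyme dispensed at 20 nM; compound exposure 15 min at room temperature before reaction start.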
# AmpC detergent – AmpC beta-lactamase inhibition with detergent present | AmpC hydrolysis of nitrocefin, absorbance 480 nm, 0.01% Triton | Potency, µM (highest dose often 114 µM), actives largely listed as inhibitors | 0.041% of 370,000 active | AID 485294; further: nearly all actives have a fitted effect of over 25% in size
# Target sequence (P00811 whole entry, looked up): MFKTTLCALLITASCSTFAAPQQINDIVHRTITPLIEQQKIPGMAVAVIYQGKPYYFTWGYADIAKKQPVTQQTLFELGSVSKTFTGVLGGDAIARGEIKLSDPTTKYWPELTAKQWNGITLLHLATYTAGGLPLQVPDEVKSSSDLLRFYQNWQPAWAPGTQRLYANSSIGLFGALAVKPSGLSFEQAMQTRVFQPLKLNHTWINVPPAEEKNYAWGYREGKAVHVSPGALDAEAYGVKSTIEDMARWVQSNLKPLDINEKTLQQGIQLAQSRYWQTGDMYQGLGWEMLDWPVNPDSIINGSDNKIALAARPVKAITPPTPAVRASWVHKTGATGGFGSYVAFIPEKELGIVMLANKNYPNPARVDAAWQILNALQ
#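 AmpC (5.3 nM in the dispensed reagent) in 20 mM phosphate pH 7.0 with 0.01% (detergent screen) or 0.0001% Triton X-100 was preincubated with compounds for 15 min at room temperature. Nitrocefin was then added from an 800 uM solution, and hydrolysis was followed at 480 nm.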
# AmpC no deterg – AmpC beta-lactamase inhibition without detergent | AmpC nitrocefin hydrolysis, absorbance 480 nm, 0.0001% Triton | 0.52% of 330,000 active | P00811 | Potency, µM (series often up to 57.1 µM), hits mostly inhibitors | AID 485341; further: nearly all actives have a fitted effect of over 20% in size
#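 20 mM phosphate pH 7.0 + 0.01% (detergent screen) or 0.0001% Triton X-100; 5.3 nM AmpC reagent; cpd preinc 15 min RT; nitrocefin (800 uM stock) to start; A480 q20 s × 4 min; Activity was normalised to no-enzyme and no-compound control wells.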
# FMDV antiviral – blocks foot and mouth disease virus. 1.2% of 410,000 active. Potency, µM (top dose mostly 57.9 µM), hits mostly inhibitors. FMDV antiviral cell-based qHTS. AID 1159524; calls by dose curve; tested in HEK293T cells; further: read-out not given here; nearly all actives have a fitted effect of over 45% in size
# AMA1-RON2 inh – disrupts binding of P. falciparum AMA1 to RON2; AlphaScreen AMA1-biotinylated RON2 peptide binding; Potency, µM (titrated, usually from 58.2 µM), usual class: inhibitors; AID 720542; 0.2% of 360,000 active; further: nearly all actives have a fitted effect of over 45% in size
#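 AMA1 (3D7) with his tag at 25 nM final met compounds first, then biotinylated RON2 peptide at 25 nM; detection used donor plus acceptor beads, 10 µg/mL apiece, read by AlphaScreen after 30 min at room temperature.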
# Hits are given with their value; - = inactive; ? = inconclusive; . = no result given; [ ] = another dose, or the depositor's remark. Unless noted, the call rests on the fitted dose curve; in most records, active means well fitted curve in the direction sought with a large enough effect; inconclusive means small, poorly fitted or top-dose-only effect, or another doubt; inactive means no such curve, though single readings can be large; an effect the other way counts as inactive or inconclusive.
SMILES,Sm TGR block,AmpC detergent,AmpC no deterg,FMDV antiviral,AMA1-RON2 inh
NCCCn1c(C(=O)c2cc(Cl)c(N)c(Cl)c2)c2ccc(C(F)(F)F)cc2[n+]1[O-],45µM,-,-,-,-
COc1ccc(C2=NN(CCC(=O)NCCc3ccccc3)C(=O)CC2)cc1,-,-,.,-,.
CCOc1ccc(C(=O)NC(=S)Nc2ncccc2C)cc1[N+](=O)[O-],-,-,-,-,-
O=C(C1CCCN(S(=O)(=O)c2cccc3nsnc23)C1)N1CCN(c2cccc(Cl)c2)CC1 (centres undefined),-,-,.,11µM,.
O=c1c(-c2cc(-c3ccc(F)cc3)nc3c2COc2ccc(Cl)cc2-3)coc2ccc(F)cc12,-,-,.,-,.
Cc1ccnc(Nc2nc(-c3ccc(O)c(O)c3)cs2)c1,?,-,-,-,-
O=C(CCl)NNC(=O)c1c(O)c2ccccc2[nH]c1=O,14.1µM,-,-,?,-
O=C1CC(Sc2nnnn2-c2ccccc2)C(=O)N1c1cccc(Cl)c1 (centres undefined),2.82µM,-,?,-,-
Cc1c(NC(=O)/C=C/c2cn(-c3ccccc3)nc2-c2ccc(F)cc2)c(=O)n(-c2ccccc2)n1C,3.2µM,-,-,-,-
COc1cc(OC)cc(C(=O)Nc2ccc(NC(=O)c3ccco3)c(C)c2)c1,39.8µM,-,-,-,-
CN(c1ccc(Cl)cc1)c1cc(=O)n(C)c2ccccc12,-,?,-,?,-
O=C(/C=C/c1ccco1)NC(=S)Nc1ccccn1,8.9µM,-,-,-,-
CCCCc1c(-c2cccc(Br)c2)ncn1CCc1ccccc1OC,.,.,.,?,-
CCc1noc(-c2ccc(N3CCCCC3C)c([N+](=O)[O-])c2)n1 (centres undefined),-,-,.,-,.
Nc1c(Cl)cnn(-c2ccccc2)c1=O,.,.,.,-,-
CC(=O)N1CCCc2cc(S(=O)(=O)N3CCN(c4ccccc4F)CC3)ccc21,-,-,.,?,.
CCOC(=O)C1CCN(c2nc(C)nc3c2oc2ccccc23)CC1,-,-,-,?,-
Cc1cccc(N2C(=O)CC(Sc3ccccc3C(=O)O)C2=O)c1 (centres undefined),14.1µM,-,-,-,-
CCC1(C2CCN(Cc3cccc4ccccc34)CC2)NC(=O)N(Cc2ccc3c(c2)OCO3)C1=O (centres undefined),.,.,.,-,.
CCCC(=O)OCCNc1cc(Sc2nc3ccccc3[nH]2)c2nonc2c1[N+](=O)[O-],0.5µM,?,13µM,?,-
CCn1cnc2c(NCCc3cccnc3)nc(C#N)nc21,50µM,-,-,-,.
O=C(Nc1cccc(S(=O)(=O)N2CCCCC2)c1)c1ccc2c(=O)n3c(nc2c1)CCCCC3,-,-,-,3.16µM,-
CCCc1ccc(S(=O)(=O)N2CCC(Oc3ccc(-n4cnnn4)cc3)CC2)cc1,-,-,.,-,.
CCN(CC)CCNC(=O)c1ccc2c(=O)n3nc(Nc4ccccc4)sc3nc2c1,-,-,.,-,.
CCOC(=O)C(C)c1nc2ccccc2[nH]c1=O (centres undefined),-,-,-,-,-
SMILES,Sm TGR block,AmpC detergent,AmpC no deterg,FMDV antiviral,AMA1-RON2 inh
COc1ccc(OC)c2c(C)c(C)[nH]c12,32µM,-,-,-,-
O=S(Cc1ccc(Br)cc1)Cc1nnc(SCc2c(F)cccc2Cl)n1-c1ccccc1 (centres undefined),-,?,-,35.5µM,-
O=S(=O)(Nc1cc(Sc2cccc3cccnc23)c(O)c2ccccc12)c1ccccc1,3.55µM,-,-[2.29 µM],.,.
COCCn1c(=O)c(-c2cccs2)nc2cnc(Oc3cccc(Cl)c3)nc21,.,.,.,-,.
CCN(CC)CCN1C(=O)C(O)=C(C(=O)c2ccco2)C1c1ccccn1 (centres undefined),44.7µM,-,-,-,-
COc1ncc2nc(-c3ccc(F)cc3)c(=O)n(C)c2n1,.,.,.,-,.
Cc1ccc(-c2csc(NC(=O)C3=NN(c4ccccc4)C(=O)CC3)n2)cc1,-,-,-,28µM,-
CCCCNC1=CC(=O)C(=O)c2ccccc21,-,-,-,35µM,-
O=C(CCCn1c(=O)c2cccn2c2cccnc21)NCc1ccccc1Br,-,-,.,-,.
CN(Cc1cccc(-c2ccncc2)c1)C(=O)Oc1ccc([N+](=O)[O-])cc1,.,.,.,22.4µM,-
CN(C)c1ccc(C(CNC(=O)c2ccccc2F)c2c[nH]c3ccccc23)cc1 (centres undefined),-,-,-,-,-
Cc1ccc(NC(=O)Nn2cnnc2)cc1Cl,-,-,-,-,-
O=C(/C=C/c1ccco1)N1CCc2ccccc21,7.94µM,-,-,-,?
